# Assay results reported in the supplement of paper PMC12636033.
# ± gives the standard deviation of the averaged measurements. Over roughly 33,000 sequences, “E-score (rank enrichment, -0.5 to 0.5)” has its median near -0.0068; the highest 2% begin near 0.24. For the sample, the highest values were picked, then their nearest neighbours and some sequences at random.
# Tested on: muMax20 (Max(13-93) K31hArg/K57hArg, M65Nle)
# Experiment: PBM 8-mer E-score (E-score (rank enrichment, -0.5 to 0.5)); higher = stronger preferential binding
# Experimental: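 Protein binding microarray (universal PBM chip covering all 10-mers in fixed probe flanks) with chemically synthesized human Max(13-93) bHLH-LZ analogs (not full-length Max) bearing noncanonical residues (hArg, Tha, Aib, Nle at 65) and aromatic Cys staples. Read-out per 8-mer (and its reverse complement): E-score (rank-based enrichment, -0.5 to 0.5) and Z-score of median probe intensity.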
row,Sequence,PBM 8-mer E-score
1,GGAGCCCA,-0.156 ± 0.11
2,ATTAAACA,0.132 ± 0.15
3,AGATGTTG,-0.125 ± 0.12
4,CAAACGGC,-0.242 ± 0.0069
5,AAAAAGCA,0.218 ± 0.046
6,CAATATTC,0.0728 ± 0.011
7,CCACTGAC,-0.169 ± 0.032
8,ACGTGACG,0.271 ± 0.058
9,TTACAAAA,0.126 ± 0.043
10,CCAAATCA,-0.0102 ± 0.046
11,CCGTGGTA,-0.0136 ± 0.0022
12,CTATATGC,0.238 ± 0.043
13,TAAGGGAA,0.0705 ± 0.073
14,AGACAACA,0.0868 ± 0.027
15,AATAGGTA,0.251 ± 0.073
16,CGCACTAG,-0.0251 ± 0.025
17,GAACCTCC,-0.133 ± 0.0052
18,TTCCCGAA,-0.0933 ± 0.0092
19,CAACGAGA,0.0722 ± 0.14
20,ACCAATTG,0.211 ± 0.013
21,ACACAAAA,0.208 ± 0.055
22,GTGTTGTA,0.164 ± 0.016
23,ACACGTGC,0.452 ± 0.05
24,GCGGAACC,-0.175 ± 0.0029
25,CGGTCCTA,-0.17 ± 0.11
26,AACACGGT,-0.129 ± 0.055

row,Sequence,PBM 8-mer E-score
1,ACAACATG,0.265 ± 0.008
2,AGGACCGC,0.0155 ± 0.085
3,CAATTGTG,0.0641 ± 0.093
4,AAGGCGGA,-0.113 ± 0.044
5,ATGCGGAG,0.00298 ± 0.056
6,GAGTCCAA,-0.159 ± 0.12
7,CATATTTA,0.288 ± 0.0037
8,ATTAACAA,0.246 ± 0.052
9,ACATGTAC,0.286 ± 0.021
10,CCAGGTGA,-0.121 ± 0.026
11,ATAAAAAC,0.109 ± 0.079
12,GATAATCC,-0.0364 ± 0.011
13,AACACATC,0.0883 ± 0.011
14,AATATGGC,0.24 ± 0.07
15,GAAAACCC,0.11 ± 0.0093
16,ACGAAAAC,0.248 ± 0.03
17,ACAATACT,0.174 ± 0.049
18,GATAATAA,0.164 ± 0.034
19,GTTAACTA,0.213 ± 0.0029
20,ATAAACTC,0.117 ± 0.039
21,ATATGGTA,0.217 ± 0.0028
22,ATCAAGCA,0.012 ± 0.021
23,CGATATAC,0.0102 ± 0.0034
24,CTAAGTGC,-0.0257 ± 0.067
25,GAAGCACC,-0.0676 ± 0.049
26,AACACTCT,-0.00142 ± 0.039

row,Sequence,PBM 8-mer E-score
1,CAGTGTGA,0.2398 ± 0.0018
2,TCAAGAAA,0.103 ± 0.021
3,GGATGATA,0.0453 ± 0.067
4,GCATGCAA,0.147 ± 0.034
5,AAATAATT,0.242 ± 0.046
6,CAGGATTA,0.0457 ± 0.03
7,AATTAAAC,0.268 ± 0.072
8,ACTACAAG,0.135 ± 0.062
9,GATAACGC,0.105 ± 0.11
10,ACCTGGCG,-0.256 ± 0.014
11,TCGTGCAA,0.0413 ± 0.0064
12,ACACAAAG,0.23 ± 0.078
13,CATGTGAC,0.314 ± 0.075
14,AAAGCTAA,-0.00207 ± 0.033
15,AAGCCTAG,0.0589 ± 0.067
16,GCAGGTGA,-0.0216 ± 0.0013
17,AAGCTTAG,0.0465 ± 0.086
18,AAAATAAA,0.116 ± 0.064
19,AGGTGTTG,-0.0311 ± 0.062
20,CCGTGGCA,-0.149 ± 0.013
21,CATATAGG,0.147 ± 0.0067
22,CATATTAC,0.0522 ± 0.03
23,ACAACCAT,0.29 ± 0.03
24,ACCAGTTG,-0.0933 ± 0.12
25,GTATAAAA,0.288 ± 0.072
26,GCCTGTTA,0.0517 ± 0.1

row,Sequence,PBM 8-mer E-score
1,ACACAAAC,0.25 ± 0.056
2,ATAATCAA,0.0671 ± 0.022
3,GACATGGA,-0.0732 ± 0.1
4,ACTATGCG,0.16 ± 0.042
5,ACGTGCGC,0.241 ± 0.014
6,CCACATGG,0.255 ± 0.11
7,CGATATAA,0.267 ± 0.016
8,GAAAAAAC,0.178 ± 0.042
9,ATCACGTA,0.144 ± 0.055
10,ATATCGCG,0.0599 ± 0.043
11,GTGTGAAA,0.141 ± 0.027
12,GATATGTA,0.103 ± 0.057
13,AATAATTC,0.179 ± 0.12
14,AATAATAT,0.244 ± 0.011
15,CTATTACA,0.171 ± 0.028
16,GCAAGGCA,0.0264 ± 0.067
17,AAAAATAA,0.0636 ± 0.065
18,ATTAAGTA,0.24 ± 0.02
19,ATTACGGA,0.0432 ± 0.041
20,ACGCCTCG,-0.092 ± 0.092
21,ACTTCCGC,-0.0937 ± 0.045
22,TATATAGA,0.0968 ± 0.19
23,AAGTGCAT,0.132 ± 0.029
24,GAATAACC,0.0359 ± 0.041
25,CAATCACA,0.122 ± 0.095
26,GCGTGACC,0.0743 ± 0.024

row,Sequence,PBM 8-mer E-score
1,ATGTAGAA,0.264 ± 0.0091
2,AACTTACG,0.0512 ± 0.088
3,ACATCATG,0.07 ± 0.031
4,AGTTTATG,0.0668 ± 0.014
5,AATAATGT,0.258 ± 0.068
6,AATGACAA,0.241 ± 0.033
7,AGGTCCGC,-0.129 ± 0.034
8,CATATGTA,0.257 ± 0.061
9,GATCTTGA,0.101 ± 0.013
10,AGAGAACC,-0.143 ± 0.11
11,ATATATGA,0.218 ± 0.069
12,ACCATGTA,0.0719 ± 0.046
13,GATAATGA,-0.00519 ± 0.014
14,AATGCATT,0.348 ± 0.072
15,GATGTGAA,0.105 ± 0.079
16,ATCAACAA,0.101 ± 0.048
17,AAACTCCA,-0.0494 ± 0.085
18,ATTAAACG,0.287 ± 0.003
19,CATAATAC,0.26 ± 0.066
20,TGCTTAAA,0.024 ± 0.12
21,ATACCTCC,-0.0216 ± 0.038
22,CGGCCAAA,-0.227 ± 0.024
23,AATTGCCA,0.0456 ± 0.0012
24,ATCTCTCC,-0.0165 ± 0.16
25,ATATAACA,0.262 ± 0.032
26,CCATGTTC,-0.0553 ± 0.12

row,Sequence,PBM 8-mer E-score
1,CATGATAA,0.263 ± 0.034
2,ATACGTAA,0.112 ± 0.077
3,GATAATTA,0.127 ± 0.021
4,GATTTCAA,-0.0671 ± 0.11
5,ACATGCAA,0.16 ± 0.046
6,AACGGAGT,-0.013 ± 0.052
7,AATATTTC,0.209 ± 0.035
8,GTATAAAC,0.137 ± 0.05
9,CATGATTA,0.281 ± 0.049
10,ACATGTGA,0.313 ± 0.063
11,ATTGACTA,-0.0128 ± 0.0061
12,ACATGTTC,0.1643 ± 0.00078
13,GATAAAAA,0.204 ± 0.016
14,AAAGATAC,0.145 ± 0.05
15,CTTGGAGC,-0.103 ± 0.13
16,AAACAAAA,0.211 ± 0.061
17,ATGGTAAG,0.0283 ± 0.054
18,ACGACTCA,-0.0769 ± 0.055
19,GTGTCTAA,0.0915 ± 0.069
20,AAGCGTCC,-0.0322 ± 0.057
21,CCGTAGTC,-0.131 ± 0.045
22,CACGGTTA,0.00552 ± 0.11
23,CAGATCTC,-0.176 ± 0.038
24,AAATAACG,0.309 ± 0.086
25,ACGAAAAG,0.154 ± 0.00054
26,ATATACGC,0.0468 ± 0.016

row,Sequence,PBM 8-mer E-score
1,ATTGTTTA,0.103 ± 0.011
2,CCATCAGC,-0.0581 ± 0.017
3,AAAATTTT,0.305 ± 0.019
4,CTACTCGC,-0.176 ± 0.076
5,GTATGAGA,0.161 ± 0.072
6,ATTGCTGG,-0.0565 ± 0.13
7,AAACTGGA,0.098 ± 0.12
8,TCATACGA,0.2 ± 0.064
9,ATAAATAA,0.231 ± 0.0076
10,CGTGCTCA,0.162 ± 0.051
11,AAAGGCTA,-0.0552 ± 0.0014
12,TAGGATGA,-0.00288 ± 0.12
13,CAATGGTA,0.0785 ± 0.022
14,AATTTGCA,0.149 ± 0.052
15,CAGAGTGA,0.00192 ± 0.0028
16,ACCGCGTG,0.294 ± 0.022
17,CATAGCAC,0.258 ± 0.0042
18,AACCTAAC,0.00712 ± 0.17
19,AACATACA,0.252 ± 0.0071
20,ATGTATCA,0.135 ± 0.08
21,CAAGTATA,0.187 ± 0.011
